From PubChem
MBNL1-CUG inh: inhibitors of human MBNL1 binding to CUG repeat RNA | Q9NR56 | TR-FRET MBNL1-His/biotin-(CUG)12 binding, 665/545 ratio | 280,000 tested, 0.036% active | Potency, µM (highest dose often 57.5 µM), for inactives: at the top dose activity change, negative = inhibition, actives largely listed as inhibitors | AID 2675; active means well fitted inhibition curve with a large enough effect in the signal ratio, with a control signal flat, not every such curve was filed as active; inconclusive means small, poorly fitted or top-dose-only effect, or effect the other way, or a change in a side signal; inactive means no such curve, though single readings can be large or run the other way; the % refers to the signal ratio; further: potency means the concentration at half of the fitted maximal effect; on the % scale 0 is the no-effect control and ±100 the full control effect
Target sequence (Q9NR56 whole entry, looked up): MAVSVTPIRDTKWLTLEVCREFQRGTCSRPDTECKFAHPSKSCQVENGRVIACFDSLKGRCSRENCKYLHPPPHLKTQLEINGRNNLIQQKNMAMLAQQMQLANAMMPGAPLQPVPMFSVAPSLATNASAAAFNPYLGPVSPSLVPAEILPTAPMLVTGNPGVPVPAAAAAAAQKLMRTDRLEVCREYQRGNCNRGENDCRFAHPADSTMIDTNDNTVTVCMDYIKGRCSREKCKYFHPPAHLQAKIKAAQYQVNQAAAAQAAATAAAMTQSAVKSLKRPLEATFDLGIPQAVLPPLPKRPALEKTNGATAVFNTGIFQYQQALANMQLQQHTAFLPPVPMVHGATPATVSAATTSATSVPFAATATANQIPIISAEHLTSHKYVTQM
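His-tagged MBNL1 binding to biotinylated (CUG)12 RNA was measured by TR-FRET using terbium anti-His antibody (0.055 ng/ul final) and streptavidin-XL665 (5 nM final). Compounds were titrated 92 nM to 58 uM; 60 min at room temperature.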
Rango dissoc inh: inhibitors of RanGTP-induced Rango-importin beta complex dissociation. O95149+P62826. Biochemical FRET Rango-importin beta, RanGTP-induced dissociation. Potency, µM (top dose mostly 46.1 µM), without a hit: at the top dose activity change, negative = inhibition. 340,000 tested, 0.071% active. AID 540253; further: potency means the concentration at half of the fitted maximal effect; % of control where 0% means no effect; nearly all actives have a fitted effect of over 45% in size
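Compounds preincubate 5 min with complex of recombinant Rango and importin beta in PBS with 1 mM DTT. Ran (0.6 uM) loaded with 2 mM GTP plus 0.2 uM RCC1 starts dissociation; FRET is recorded 45 min later.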
CBFb-RUNX1 inh: CBF-beta/RUNX1 interaction disruption; Q01196+Q13951; AlphaScreen CBFb-His/RUNX1-biotin binding, biochemical; Potency, µM (series often up to 59.8 µM), inactives show at the top dose activity, negative = inhibition, most hits filed as inhibitors; 230,000 tested, under 10 active; AID 1477; active means well fitted curve in the direction sought with a large enough effect; inconclusive means small, poorly fitted or top-dose-only effect, or effect the other way, or another doubt; inactive means no such curve, though single readings can be large or run the other way; further: % of control where 0% means no effect
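Interaction loss through any mechanism counts as activity. Pre-formed complex of His-CBF-beta and biotin-RUNX1 (30 nM apiece) is incubated with compound 15 min, then with 50 ng nickel and 50 ng streptavidin beads for 90 min before AlphaScreen detection.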
Rango complex inh: inhibitors of Rango-importin beta complex formation; Potency, µM (highest dose often 92.2 µM), for the others: at the highest dose inhibition of complex formation; AID 540263; Q14974; 340,000 tested, 0.031% active; Rango CFP/YFP FRET sensor + importin beta, 45 min;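 further: potency means the concentration at half of the fitted maximal effect; 0% = DMSO wells and 100% = buffer wells lacking importin beta; nearly all actives have a fitted effect of over 15% in size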
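FRET biosensor Rango (snurportin 1 IBB between N-terminal EYFP and C-terminal Cerulean), 50 nM in PBS/1 mM DTT/0.02% Tween-20/0.1% BSA, preincubated 5 min RT with compound; 0.125 microM importin beta added, 45 min RT, CFP/YFP FRET ratio read.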
ClpP mod: qHTS Assay for Activators of ClpP | purified B. subtilis ClpP, FRET peptide cleavage, 20 min | Potency, µM (titrated, usually from 57.5 µM), inactives show at the top dose activity change, negative = active | 340,000 tested, 1.9% active | AID 651965, 2013; active means well fitted falling curve with a large enough effect; inconclusive means small, poorly fitted or top-dose-only effect; inactive means no such curve, though single readings can be large or run the other way; further: potency means the concentration at half of the fitted maximal effect; the source files actives as falling curves though it sought activators and does not explain the sign; nearly all actives have a fitted effect of over 65% in size
Target sequence (P80244 whole entry, looked up): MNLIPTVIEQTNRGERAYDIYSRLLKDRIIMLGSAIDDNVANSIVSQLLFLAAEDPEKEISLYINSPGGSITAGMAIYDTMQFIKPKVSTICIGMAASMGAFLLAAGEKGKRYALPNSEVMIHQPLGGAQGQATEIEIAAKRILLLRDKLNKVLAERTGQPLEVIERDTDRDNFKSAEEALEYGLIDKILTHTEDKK
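FRET quenching reversal measured ClpP activation: 10 microg/mL B. subtilis ClpP at pH 8 with the FRET-FV decapeptide, read at 430 nm after 320 nm excitation. The 20-min minus 0-min signal was scaled between DMSO/no-enzyme wells and ADEP (5.8 microM final).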
An asterisk follows results filed as active; ? = inconclusive; . = no result given. Many of the other results were omitted from the sample, so hits are more common in it than they were. Unless noted, the call rests on the fitted dose curve.

SMILES	MBNL1-CUG inh	Rango dissoc inh	CBFb-RUNX1 inh	Rango complex inh	ClpP mod
Nc1c2c(nc3ccn(Cc4ccccc4)c(=O)c13)CCC2	-1.0%	2.9%	-7.1%	0.4%	31.6µM*
Cc1ccccc1CCNC(=O)c1ccc2c(c1)c(C)c(C)n2Cc1ccccc1	.	.	.	.	31.6µM*
N#Cc1nc(N(c2ccccc2)c2ccccc2)nc(-n2cccc2)n1	.	.	.	.	-7.0%
O=C(O)c1cc(NCc2ccc(F)cc2)ccc1N1CCOCC1	-8.7%	8.6%	5.8%	-2.5%	31.6µM*
O=C(Cn1ncn2c(cc3ccccc32)c1=O)NCc1ccc(F)cc1	.	.	.	.	-8.2%
O=C(Nc1ccc(/C=C/c2nc3ccccc3o2)cc1)c1cccc(C(F)(F)F)c1	-2.6%	30.8%	6.2%	-3.4%	15.8µM*
COc1ccc(-c2cc(-c3ccccc3)nc(NN)n2)cc1OC	-6.3%	4.6%	.	6.2%	.
COc1ccc(-c2nc3cc(NC(=O)Cc4ccc(OC)c(OC)c4)ccc3o2)cc1	-4.7%	0.3%	9.5%	0.6%	14.1µM*
CC(C)COc1ccc(-c2nnc(-c3ccco3)o2)cc1	1.2%	-17.0%	8.9%	3.7%	15.8µM*
CCOc1ccc(CNc2ccc3c(c2)ncn3C)cc1	12.1%	-24.7%	-5.8%	1.7%	31.6µM*
COc1ccc(-c2oc3ncn4nc(-c5ccccc5OC)nc4c3c2-c2ccc(OC)cc2)cc1	.	.	.	.	-23.9%
CCOC(=O)C1Cn2c(nc3c(c2=O)C(C)(C)Cc2ccccc2-3)S1 (stereo unspecified)	5.3%	22.3%	3.5%	0.2%	-17.3%
O=C(O)CN(c1ccccn1)S(=O)(=O)c1ccccc1	-1.0%	11.6%	-0.8%	-0.4%	28.2µM*
CC(=O)Nc1cccc(NC(=O)C2(c3cccs3)CCOCC2)c1	.	.	.	.	1.2%
COc1cc2cc(C(c3nnnn3C(C)(C)C)N3CCC(C)CC3)c(=O)[nH]c2cc1OC (stereo unspecified)	3.6%	0.7%	0.1%	0.0%	12.6µM*
COc1ccccc1N1CCN(c2c(CN3CCCC3)c(=O)oc3ccccc23)CC1	.	.	.	.	-1.3%
CCCOc1ccc(-c2nnc(-c3ccco3)o2)cc1	11.8%	0.2%	1.0%	-2.0%	39.8µM*
CCOC(=O)c1sc2c(c1C)C(c1cccs1)C1=C(CCCC1=O)N2 (stereo unspecified)	8.9%	?	25.2%	?	4.47µM*
COc1cc(OC)cc(C2=Nn3c(nnc3-c3cccc(OC)c3)SC2)c1	.	.	-5.5%	.	.
COc1ccc(-c2noc3c2-c2nc(-c4ccccc4C)sc2CC3)cc1	.	-15.2%	.	1.4%	25.1µM*
COc1ccc(CCNC(=O)Cn2c(-c3cccs3)cc3cc(F)ccc32)cc1OC	.	.	.	.	4.2%
O=C(O)Cc1cn(Cc2cccc(Cl)c2)c2ccccc12	-4.4%	-6.8%	-19.5%	-2.6%	-2.1%
Cc1cccc(NC(=O)CS(=O)(=O)c2nc(-c3ccccc3)cn2-c2cccc(Cl)c2)c1C	.	.	.	.	2.1%
CCCN1CCN(C(c2cc3cc4c(cc3[nH]c2=O)OCO4)c2nnnn2C(C)(C)C)CC1 (stereo unspecified)	8.6%	-10.9%	2.0%	-2.4%	?
CCSc1nc(-c2ccc(OC)cc2)n(-c2nc3ccccc3s2)n1	8.7%	19.9%	8.7%	-2.6%	28.2µM*
SMILES	MBNL1-CUG inh	Rango dissoc inh	CBFb-RUNX1 inh	Rango complex inh	ClpP mod
O=C(N/N=C/c1cn(-c2ccccc2)nc1-c1cccs1)c1ccc(Cl)cc1	-6.9%	-0.3%	-10.5%	-0.3%	31.6µM*
O=C1CCCC2=C1C(c1cccs1)Nc1ccccc1N2 (stereo unspecified)	-6.7%	0.7%	-5.5%	0.7%	20µM*
Fc1ccccc1N1CCN(c2ncnc3onc(-c4ccc(Cl)cc4)c23)CC1	.	.	.	.	-4.7%
O=C1/C(=C/N(C(=O)c2ccco2)c2ccc(Br)cc2)Sc2ccccc21	9.6%	?	-4.9%	?	-2.3%
COC(=O)c1[nH]c2ccc(C)cc2c1NC(=O)CN1CCC(C)CC1	8.5%	6.6%	-3.9%	-1.3%	28.2µM*
COc1cccc(Oc2coc3c(CN4CCOCC4)c(O)ccc3c2=O)c1	2.6%	-3.5%	-0.6%	1.3%	20µM*
Cc1ccc(CN2CCCn3nc(C(=O)NCc4ccc(N(C)C)cc4)cc3C2=O)cc1	.	.	.	.	-0.9%
O=c1cc(-c2ccccc2)n2c(SCc3ccccc3Cl)nnc2[nH]1	.	.	.	.	-15.8%
